# In the library only some 19% were active in any assay of this set; here they are far more common.
# SW480 rereplic: DNA re-replication induction in SW480 cells | SW480 DNA re-replication, Hoechst DNA content imaging, 48 h | Potency, µM (series often up to 46.1 µM), inactives show at the highest dose re-replication activation, hits mostly activators | 1.8% of 340,000 active | AID 624297; note: potency is the fitted concentration of half-maximal effect; % of control where 0% means no effect; nearly all actives have a fitted effect of over 55% in size
#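 Hoechst fluorescence of nuclei (405 nm excitation, 500-530 nm emission) measured by plate-scanning imager after 48 hr compound exposure at 37 C; re-replication scored as increased number of nuclei with elevated intensity.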
# MCF10A rerep: DNA re-replication induction in MCF 10a cells; 2.9% of 350,000 active; Potency, µM (doses to about 46.1 µM), for inactives: at the highest dose activity, positive = re-replication, most hits filed as activators; MCF 10A DNA re-replication, Hoechst nuclear intensity, 48 h; note: potency is the fitted concentration of half-maximal effect; % of control where 0% means no effect; nearly all actives have a fitted effect of over 50% in size
# TDP1 cell CPT: DT40-hTDP1 cell growth loss with CPT | AID 686979 | 12% of 420,000 active | chicken DT40 Tdp1-/-;hTDP1 cells + 20 nM CPT, ATP luminescence, 48 h | Potency, µM (titrated, usually from 46.2 µM), without a hit: at the top dose activity change, negative = growth inhibition, actives largely listed as inhibitors; note: potency is the fitted concentration of half-maximal effect; % is set by controls: 0 for no effect and ±100 for the full control effect; nearly all actives have a fitted effect of over 55% in size
#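 Cell growth measured by CellTiter-Glo luminescence after a minimum 48 h, 37 C compound exposure with 20 nM CPT in Tdp1-knockout DT40 cells stably expressing hTDP1, seeded 400/well; qHTS titration format.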
# IL1B secr inh: inflammasome signaling inhibition, IL-1 beta readout; THP-1 LPS/ATP IL-1B secretion, AlphaLISA, 16 h; active compounds read low; activity change, % at 57.5 µM; 4.7% of 360,000 active; AID 743279; in the data active = activity change below about -50%; inconclusive = mostly about -30% to -49%; note: % is set by controls: 0 for no effect and ±100 for the full control effect
#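 Secreted IL-1B measured by AlphaLISA bead assay after 16 h compound exposure of THP-1 cells; compounds (final up to 57.5 uM) added 1 h before LPS (250 ng/mL) and ATP (1.25 mM) stimulation; lower signal means less secretion.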
# TDP1 cell noCPT: qHTS for Inhibitors of human tyrosyl-DNA phosphodiesterase 1 (TDP1): qHTS in cells in absence of CPT. DT40 Tdp1-/- hTDP1 cells, no CPT, ATP luminescence, 48 h. AID 686978, 2013. Potency, µM (highest dose often 46.2 µM), inactives show top-dose activity change, negative = growth inhibition, actives largely listed as inhibitors. 15% of 420,000 active; note: potency is the fitted concentration of half-maximal effect; % is set by controls: 0 for no effect and ±100 for the full control effect; nearly all actives have a fitted effect of over 55% in size
#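 Luminescent ATP content (CellTiter-Glo) served as the growth readout. Knockout chicken DT40 cells expressing human TDP1 were exposed to compounds without camptothecin for a minimum 48 hr at 37 °C.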
# Chronic BCR inh: chronic active BCR signaling inhibition; ABC-DLBCL IkBa-CBG/CBR reporter, luminescence ratio, 4 h; Potency, µM (top dose mostly 46.1 µM), for inactives: at the highest dose activity change, negative = inhibition, hits mostly inhibitors; 0.05% of 340,000 active; AID 493014; active = well fitted inhibition curve with a large enough effect in the signal ratio, with a control signal flat, not every such curve was filed as active; inconclusive = small, poorly fitted or top-dose-only effect, or effect the other way, or a change in a side signal; the % refers to the signal ratio;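 note: potency is the fitted concentration of half-maximal effect; plate controls were basal doxycycline-induced cells for no effect and cells given 10 µM MG132 for full effect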
#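 TMD8 ABC-DLBCL cells carrying doxycycline-inducible green luciferase fused to IkappaBalpha plus unfused red luciferase were exposed to compounds (up to 46 uM) for 4 hrs at 37C. Activity came from the overlap-corrected green/red luminescence ratio.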
# Numbers without * were called inactive; ? = inconclusive; / = no result given; [ ] = another dose, or the depositor's remark. Unless noted, calls come from the whole dose curve; as a rule, active = well fitted curve in the direction sought with a large enough effect; inconclusive = small, poorly fitted or top-dose-only effect, or another doubt; inactive = no such curve, though single readings can be large; an effect the other way counts as inactive or inconclusive.
SMILES,SW480 rereplic,MCF10A rerep,TDP1 cell CPT,IL1B secr inh,TDP1 cell noCPT,Chronic BCR inh
Cc1cc(C)c(C(=O)COc2cccnc2[N+](=O)[O-])cc1C,?,?,4.1µM*,2,5.8µM*,?
COc1ccc(CCNC(=O)c2cccnc2)cc1,?,16µM*,-10%,14,-20%,-9%
COCCN(C(=O)COC(=O)C1CCCCC1)c1c(N)n(Cc2ccccc2)c(=O)[nH]c1=O,/,/,2%,7,12%,/
CCC(C)NC(=S)Nc1ccc2nc(N3CCOCC3)cc(C)c2c1 (stereo not given),3%,-15%,?,-2,?,-14%
O=C1C(=Cc2cccn2-c2ccccc2)C(=O)c2ccccc21,18µM*,9%,3%,11,3%,8%
O=C(Nc1cc(Cl)ccc1N1CCOCC1)C1CC1,-14%,-2%,-4%,-4,-13%,0%
O=C(c1[nH]c(C(F)(F)F)nc1-c1ccccc1)N1CCN(c2cccc(C(F)(F)F)n2)CC1,/,/,4.6µM*,98,4.6µM*,/
Cc1cccc(NC(=O)Cn2c(=O)n(CC3CCC(C(=O)NCCc4ccccc4)CC3)c(=O)c3ccccc32)c1 (stereo not given),/,/,18µM*,/,?,/
COc1ccccc1NC(=O)CSc1nnc(-c2ccc(C)cc2)o1,-1%,5%,-14%,6,-9%,?
CCSc1ncc(Cl)c(C(=O)Nc2ccccc2F)n1,-44%,?,0%,6,-15%,10%
COc1ccc2oc3c(ccc[n+]3C)c(=O)c2c1,/,/,-6%,13,0%,/
COc1cc2nc(=S)n3[nH]c(COc4ccccc4C)nc3c2cc1OC,-5%,12%,1.2µM*,7,5.8µM*,?
Cc1cnc(C)c(Nc2nc(C(N)Cc3ccc(Cl)cc3)cs2)n1 (stereo not given),/,/,8.2µM*,-16,18µM*,/
CCCCN1C[C@H](CSC)[C@@H](CC(=O)Nc2ccc(OC)cc2)C1=O,/,/,-9%,-20,?,/
CC(=O)N1N=C(c2ccc(C)cc2)CC1c1cn(-c2ccccc2)nc1-c1cccs1 (stereo not given),/,/,16µM*,/,?,/
COc1cccc(-c2cc3nc(-c4ccccc4)cc(N4CCCC(O)C4)n3n2)c1 (stereo not given),15µM*,18µM*,?,?,?,?
Cc1ccccc1CN1CCN(S(C)(=O)=O)CC1,-1%,-1%,0%,-5,-11%,0%
Cc1cccc(NC2=CC(c3cccc(Br)c3)N(c3cccc(C)c3)C2=O)c1 (stereo not given),/,/,?,/,8.2µM*,/
COc1ccc(/C=N/NC(=O)c2ccc(N3CCCC3=O)cc2)cc1,-10%,-2%,10%,-1,-7%,-2%
O=c1c(C(c2ccc(Br)cc2)c2c(O)nc3n(c2=O)CCS3)c(O)nc2n1CCS2,1%,1%,10%,-69*,2%,-2%
COc1cccc(-c2nc(-c3ccc(NC(=O)c4ccncc4)cc3)no2)c1,2%,7%,9.2µM*,34,10µM*,6%
Cc1ccc(SCCNC(=S)Nc2ccc(C)c(C)c2)cc1,?,15µM*,?,-28,?,18%
COCCN1C[C@@H](CO)O[C@@H](n2cnc3c(NCCN(C)C)ncnc32)C1,/,/,15%,34,?,/
COc1ccc(C2=CC(=O)CC(c3ccc(OC)cc3)C2)cc1 (stereo not given),?,9%,8%,-24,?,-4%
Cn1c(CCN2CCN(c3ccccn3)CC2)nc2cc(NS(=O)(=O)c3ccc(Cl)cc3)ccc21,?,?,?,-76*,?,?
SMILES,SW480 rereplic,MCF10A rerep,TDP1 cell CPT,IL1B secr inh,TDP1 cell noCPT,Chronic BCR inh
O=C(C1=C[C@H](C2CCCCC2)C[C@H](OCc2ccc(CO)cc2)O1)N1CCN(Cc2ccccc2)CC1,2%,35%,18µM*,0,18µM*,?
COCCNC(=O)C1(C)CCCN(C(=O)c2ccc(OC)c(OC)c2)C1 (stereo not given),/,/,14%,-10,15%,/
CCc1ccc(N(C)S(=O)(=O)c2ccc3[nH]cc(C(=O)NCC4CCCO4)c(=O)c3c2)cc1 (stereo not given),/,/,?,/,15µM*,-5%
COc1ccccc1CNC(=O)c1cc(S(=O)(=O)N2CCCCCC2)cn1C,/,/,-10%,/,-17%,/
CC(C)Cn1c(N)c(C(=O)COC(=O)c2c(O)c(Cl)cc(Cl)c2Cl)c(=O)n(C)c1=O,5%,?,5%,0,18%,-4%
O=C(CSc1nc(Nc2ccccc2)nc(N2CCOCC2)n1)Nc1ccc2c(c1)OCCO2,-3%,18µM*,-26%,?,-27%,?
Cc1noc(NS(=O)(=O)c2ccc(NC(=O)c3cc(F)c(F)c(F)c3F)cc2)c1C,-8%,2%,-1%,9,-4%,7%
O=C(NCCCN1CCCC1)c1cc2c(Cl)nc3ccccc3c2s1,1%,29%,15µM*,/,12µM*,?
COc1cc(OC)c(C=CC(=O)c2ccccc2O)c(OC)c1,?,11%,?,-59*,?,/
N#C/C(=N\Nc1ccc(Cl)cc1)C(N)=S,18%,?,5.8µM*,-81*,5.8µM*,?
O=C(NC(=S)N1CCCCC1)c1cccnc1,-8%,-1%,-3%,25,3%,?
COc1ccc(NC(=O)CN2CCN(Cc3ccccc3)S2(=O)=O)c(OC)c1,/,/,-1%,/,-24%,/
O=C(NCC(=O)N1CCCC1)NN=Cc1ccccc1O,/,/,?,52,?,/
COc1ccc(CN2C(=O)NC3(CCCCCC3)C2=O)cc1F,-9%,6%,16µM*,5,15µM*,-2%
Cc1ccc(NC(=O)CN2C(=O)NC3(CCCCCCC3)C2=O)cc1C,-5%,-1%,9.2µM*,4,?,?
